Among the data in PubChem BioAssay AID1159580 (chemical genetic matrix, 2015) are normalized growth values, retold here.

This test is described as follows: chemical genetic growth profiling, strain panel (AID 1159580).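 Also: tested at 20 µM; growth read once vehicle control cultures reached saturation at 30 °C; 1 = growth at the plate median or of vehicle wells; lower values mean less growth of the strain.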 To be noted: S. cerevisiae deletion strains, growth OD.
Where [1] appears, read: locus YAL040C, strain CLN3, hits give low values.
Where [2] appears, read: locus YCL061C, strain MRC1 (second series), hits give low values.
The mark [3] stands for this setting: locus YDR363W, strain ESC2, hits give low values.
The mark [4] stands for this setting: locus YER002W, strain NOP16, hits give low values.
[5] abbreviates: locus YGR078C, strain PAC10, hits give low values.
Where [6] appears, read: locus YGR229C, strain SMI1, hits give low values.
Where [7] appears, read: locus YMR307W, strain GAS1, hits give low values.
Setting [8] is: locus YNL153C, strain GIM3, hits give low values.
[9] abbreviates: locus YNL175C, strain NOP13, hits give low values.
The mark [10] stands for this setting: locus YNL197C, strain WHI3, hits give low values.
[11] abbreviates: locus YNL224C, strain SQS1, hits give low values.
The mark [12] stands for this setting: locus YOR083W, strain WHI5 (second series), hits give low values.
The mark [13] stands for this setting: locus YMR263W, strain SAP30, hits give low values.
The mark [14] stands for this setting: locus YNL128W, strain TEP1, hits give low values.
[15] abbreviates: locus YNL322C, strain KRE1, hits give low values.
[16] abbreviates: locus YPL241C, strain CIN2, hits give low values.
[17] abbreviates: locus YJR075W, strain HOC1, hits give low values.

Hit rate of the full screen: of about 5,500 compounds, about 2,000 (36%) were called active. About 18% were inconclusive and are not listed. Some of the results follow. Unmarked numbers belong to inactive results. Rule as the data show it: active = normalized growth mostly below about 0.91 (no sharp cut-off); inconclusive = no clear call, values can overlap the other calls; inactive = mostly above about 0.92.

Regarding `NC(=O)C1=CN(C2OC(COP(=O)(O)OP(=O)(O)OC[C@H]3O[C@@H](n4cnc5c(N)ncnc54)C(OP(=O)(O)O)[C@H]3O)C(O)C2O)C=CC1` (stereo not given in full), the normalized growth was 0.989 under setting [1]; 0.997 under setting [2]; 0.976 under setting [3]; 0.977 under setting [4]; 0.979 under setting [5]; 1 under setting [6]. The normalized growth is, setting by setting: under setting [7], 1; under setting [8], 1.02; under setting [9], 0.98; under setting [10], 0.986; under setting [11], 1; under setting [12], 0.991.

As to `CCCN1CCC[C@H](c2cccc(O)c2)C1`, the normalized growth was 1 under setting [1]; 0.999 under setting [2]; 1.03 under setting [3]; 0.988 under setting [4]; 1.01 under setting [5]; 1 under setting [6]. Moreover, the normalized growth reads like this: under setting [13], 0.993; under setting [7], 0.992; under setting [14], 1.01; under setting [8], 1.18; under setting [9], 0.995; under setting [10], 1.01. Also, the normalized growth by setting is: under setting [11], 1; under setting [15], 1; under setting [12], 1; (locus YPL055C, strain LGE1, hits give low values) 0.994; under setting [16], 1.01.

Turning to `CCCN1CCC[C@@H](c2cccc(O)c2)C1`, the normalized growth is, setting by setting: under setting [1], 0.98; under setting [2], 1; under setting [3], 1.03; under setting [4], 0.983; under setting [5], 0.984; under setting [6], 0.999. Moreover, the normalized growth under setting [17] was 1; the normalized growth under setting [13] is 1; the normalized growth under setting [7] was 0.996; the normalized growth under setting [14] was 0.999; the normalized growth under setting [9] was 1.01; the normalized growth under setting [10] was 0.446 (active). Besides, the normalized growth is 0.993 under setting [11], 1.01 under setting [12] and 0.999 under setting [16].

For `CCCN1CCC[C@@H](c2cccc(C#N)c2)C1`, the normalized growth (locus YAL013W, strain DEP1, hits give low values) was 1.01; the normalized growth under setting [1] is 0.986; the normalized growth under setting [2] was 1.01; the normalized growth (locus YDR150W, strain NUM1, hits give low values) is 0.994; the normalized growth under setting [3] is 1.04; the normalized growth under setting [4] is 0.989. The normalized growth under setting [6] was 1.04; the normalized growth under setting [17] is 1; the normalized growth under setting [13] is 1.01; the normalized growth under setting [9] was 0.993; the normalized growth under setting [10] was 1.04; the normalized growth under setting [11] was 1.01. Further, the normalized growth was 1 under setting [15] and 0.978 under setting [12].

As to `NCCc1c[nH]c2ccc(C(N)=O)cc12`, the normalized growth under setting [1] is 1.1; the normalized growth under setting [2] is 1; the normalized growth under setting [3] was 1.01; the normalized growth under setting [4] was 1.01; the normalized growth under setting [5] was 1.02; the normalized growth under setting [7] was 1. Further, the normalized growth reads like this: under setting [8], 1.01; under setting [9], 1.01; under setting [10], 1.02; under setting [11], 0.997; under setting [12], 1.02; under setting [16], 1.
